Where “and” joins values, the source holds several entries; their conditions need not be identical. Equal values may be shown once. Compounds without any hit were thinned out: in the full panel of roughly 83,000, 20% have a hit.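 Single-concentration screen, 48 h exposure, 96-well plates. Endpoint: percent growth. Below 10 = active.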 Values without a mark were called inactive. Calls of active or inactive are those of the source.
These molecules were tested on MDA-MB-468 breast (assay: NCI-60 one-dose screen, 48 h (100 = growth as untreated, 0 = no growth, -100 = all killed)). Conditions: 10 µM unless noted.
For `O=c1ccc2nc(-c3ccccn3)nn(-c3ccccc3)c-2c1`, the growth was -32.1% (active). Molecule `CC(C)(C)OC(=O)N1C/C(=C\c2cccs2)C(=O)/C(=C/c2cccs2)C1` has a growth of 87.5%. In the case of `CN1/C(=C/C=C/c2n(Cc3ccc4ccccc4c3)c(Cl)c(Cl)[n+]2Cc2ccc3ccccc3c2)Oc2ccccc21`, the growth is reported as -56.7% (active). In the case of `O=C(c1nnc(Nc2ccccc2Br)o1)c1c[nH]c2ccccc12`, the growth is reported as 103%. In the case of `Cc1cnc(C(=O)Nc2nc3ccc(S(=O)(=O)Nc4ccc(C5(C(F)(F)F)CC5)cc4)cc3[nH]2)cn1`, the growth is reported as -26.2% (active). `O=[N+]([O-])c1ccc(-c2cn3nc(-c4c[nH]c5ccccc45)sc3n2)cc1` gave a growth of 96%. With `Cc1cc2c(F)c(Oc3ncnn4cc(OC[C@@H](C)OC(=O)[C@H](C)N)c(C)c34)ccc2[nH]1` the growth was 71.5%. `O=C(N/N=C/C=C/c1ccc([N+](=O)[O-])o1)c1cc2ccccc2cc1O` was tested, and the growth was -65% (active). Work on `Cc1ccc2nc(NC(=O)CSc3nc(-c4ccccc4)c(C#N)c4nnnn34)sc2c1` yielded a growth of 107%. `COc1ccc(NC(=O)CSc2nc(C)c(C(C)=O)n2-c2ccc([N+](=O)[O-])cc2)cc1` gave a growth of 91.4%. Work on `CC(C)(C)OC(=O)CN1CCc2c(sc3ncnc(N/N=C/c4ccccc4Br)c23)C1` yielded a growth of 88.5%. `Cc1ccc2nc3ccccc3c(NCc3ccccc3)c2c1` was tested, and the growth was -11% (active). In the case of `Cc1ccc(S(=O)(=O)Oc2ccc3c4c(c(=O)oc3c2)CCCCC4)cc1`, the growth is reported as 35.5%. With `CC(=O)O[C@]1(C)CC[C@H]2[C@H](CNCCc3ccc(Cl)cc3)C(=O)O[C@@H]2C2=C(C)C(=O)C[C@H]21` the growth was 47.3%. Molecule `O=C(/C=C/c1cn(-c2ccccc2)nc1-c1ccc(Cl)cc1)c1ccc(F)cc1` has a growth of 100%. With `CC1=CC(=O)C(C(C)C)=CC1=Nc1cc(Br)c(O)c(Br)c1` the growth was 44.7%. In the case of `COc1ccc2[nH]c(C(=O)OCc3ccc4cccc(O)c4n3)cc2c1`, the growth is reported as -70.8% (active). With `C=CCn1c(=O)c2cnc(Nc3ccc(N4CCN(C)CC4)cc3)nc2n1-c1cccc(C(C)(C)O)n1` the growth was -0.604% (active). With `N#Cc1ccc(N2Cc3cc(Cl)ccc3OC3=C2C(=O)N(Cc2ccc(F)cc2)C3=O)cc1` the growth was -68.2% (active). `O=C(CN1CCN(c2cc3c(cc2F)c(=O)c(C(=O)O)cn3C2CC2)CC1)Nc1nc(-c2ccc(Cl)cc2)cs1` was tested, and the growth was 21.7%. `Oc1[nH]c2ccc(Cl)cc2c1/C=c1/ccc2c(c1)N=C(c1ccc(F)cc1)N=2` was tested, and the growth was 9.65% (active). `O=C(/C=C/C=C/c1c(C2CC2)nc2ccccc2c1-c1ccc(F)cc1)c1cccs1` was tested, and the growth was 4.94% (active). Work on `COc1cccc(NC(=O)[C@H](C(C)C)n2c(=O)[nH]c3ccccc3c2=O)c1` yielded a growth of 101%. For `O=C1/C(=C/C=C/c2ccco2)SC(=S)N1c1ccccc1`, the growth was -9.4% (active). In the case of `O=C(OCc1ccccc1)n1nnc2ccccc21`, the growth is reported as 107%. For `CC12CCC3C4(C)COC(c5ccco5)OC4CCC3(C)C1CC(C1=CCOC1=O)O2` (stereo not given), the growth was 91.8%. `NC(=S)N/N=C(/c1ccccc1)c1ccccc1N` gave a growth of 18.4%. `O=C1CCC(=O)N1C1CCCCC1` showed a growth of 97%. In the case of `CC(C)CNC(=O)c1ccccc1C(=O)NC1(C(=O)NCC(C)C)CCCC1`, the growth is reported as 101% and 121%. `O=S(=O)(O)c1ccc(Cl)c(Cl)c1` was tested, and the growth was 115%. `Cc1ccc(-c2cc3nc(C(Cl)Cl)nc(-c4cccs4)n3n2)cc1` showed a growth of 39.5%. In the case of `Nc1c(Cl)cc(/C=C2\C=Cc3ccccc32)cc1Cl`, the growth is reported as 97.9%. Work on `O=C(Nc1ccccc1O)c1ccc(NS(=O)(=O)c2cccc3cccnc23)cc1` yielded a growth of 49.8%. With `COC(=O)CNC(=O)[C@@H](OC)[C@@H]1Cc2cc3cc(OC4CC(OC5CC(O)C(O)C(C)O5)C(O)C(C)O4)c(C)c(O)c3c(O)c2C(=O)[C@H]1OC1CC(OC2CC(OC3CC(C)(O)C(O)C(C)O3)C(O)C(C)O2)C(O)C(C)O1` (stereo not given in full) the growth was -22.3% (active). `CC(C)CCc1nc2ccc(NCc3ccc(OCCN4CCC(C)CC4)cc3)cc2[nH]1` gave a growth of 65.6%. `Cc1cc(C)c(-c2c(C)cc(C)cc2CBr)c(CBr)c1` was tested, and the growth was 45.1%. With `COc1ccc(C2=NN(C(C)=O)C(c3ccc(Oc4ccnc5cc(Cl)ccc45)c(OC)c3)C2)cc1` (stereo not given) the growth was 54%. In the case of `CCCCCCCCn1ccc2cc(NC(=O)CN=[N+]=[N-])ccc21`, the growth is reported as 105%. For `COc1cccc(-c2nc3sccn3c2-c2ccnc(NCCCNS(=O)(=O)c3ccc(Cl)cc3)c2)c1`, the growth was 34.3%. In the case of `c1ccc(-c2nnc(Nc3ccc4c(c3)OCCO4)o2)c(NCc2ccncc2)c1`, the growth is reported as -33.4% (active).

— PubChem BioAssay (NCI)
